Here are results for five compounds from PubChem BioAssay (EPA / NIEHS).

Assay [1] is described as follows: ATG_NFI_CIS: Attagene CIS-FACTORIAL HepG2 Assay for human Nuclear Factor I (NFI) (AID 2282989). The following applies: HepG2 cis-regulatory reporter, NFI response element transcription; actives raise or lower the signal. The essentials:
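Reporter transcription driven by endogenous transcription factors in HepG2 cells; 24 h treatment. Quantitation by labelled RT-PCR fragments on capillary electrophoresis, gain- or loss-of-signal relative to DMSO.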

The target in assay [2] is Myc proto-oncogene protein (Homo sapiens) (UniProt P01106). Nature of the assay: ATG_Myc_CIS: Attagene CIS-FACTORIAL HepG2 Assay for human Myelocytomatosis (Myc) Proto-Oncogene Transcription Factor (AID 2282990). As to conditions: HepG2, Attagene cis-reporter transcription factor activity; actives raise or lower the signal. The essentials: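 HepG2 cells transiently transfected with multiple cis-promoter-driven reporter transcription units, so endogenous TF activity is read. After 24 h compound exposure, reporter mRNA was quantified by RT-PCR, 6-FAM labelling, HpaI digestion and capillary electrophoresis; bidirectional fit versus DMSO.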

Assay [3] can be described thus: ATG_NF_kB_CIS: Attagene CIS-FACTORIAL HepG2 Assay for human Nuclear Factor Kappa B (NF-kB) (AID 2282991). The following applies: HepG2 Attagene cis-factorial NF-kB reporter mRNA; actives raise or lower the signal. The essentials: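 Read-out: reporter transcript levels quantified by RT-PCR plus capillary electrophoresis of 6-FAM-labelled, HpaI-cut fragments. Transfected HepG2 cells, 24 h compound exposure, endogenous NF-kB-driven cis element; gain or loss scored versus DMSO.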

A short description of assay [4]: ATG_NRF2_ARE_CIS: Attagene CIS-FACTORIAL HepG2 Assay for human Nuclear Factor Erythroid 2 Related Factor 2 (NFR2) response to Antioxidant Response Elements (ARE) (AID 2282992).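 On AC50: reporter mRNA level measured by RT-PCR and capillary electrophoresis fluorescence.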 The following applies: HepG2 Attagene ARE/NRF2 reporter, transcription factor activity; actives raise or lower the signal. The essentials: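 Fluorescence intensity of reporter-specific cDNA fragments, separated by capillary electrophoresis, reflects mRNA induction in transfected HepG2 cells at 24 h. Activity is fitted bidirectionally, DMSO serving as baseline.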

The nature of assay [5]: ATG_Oct_MLP_CIS: Attagene CIS-FACTORIAL HepG2 Assay for human Octamer-Binding Transcription Factor (Oct) (AID 2282993). The following applies: HepG2 Attagene cis-factorial Oct reporter, mRNA; actives raise or lower the signal. The essentials: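 Transfected HepG2 cells, 24 h treatment. Reporter mRNA quantified by RT-PCR–capillary electrophoresis; bidirectional fitting against DMSO.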

In assay [6] the target is Cellular tumor antigen p53 (Homo sapiens) (UniProt P04637). Nature of the assay: ATG_p53_CIS: Attagene CIS-FACTORIAL HepG2 Assay for human p53 Transcription Factor (AID 2282994). The following applies: HepG2 p53 cis-element reporter, Attagene mRNA; actives raise or lower the signal. The essentials:
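Transiently transfected HepG2 (multiple cis reporter transcription units); exposure 24 h; reporter RNA via RT-PCR, 6-FAM extension, 2 h HpaI digest at 37 C, CE detection; DMSO baseline.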

The target of assay [7] is human Peroxisome Proliferator-activated Receptor alpha (PPARa), PPARA (gene 5465) (UniProt Q07869). The assay can be described thus: ATG_PPARa_TRANS: Attagene TRANS-FACTORIAL HepG2 Assay for human Peroxisome Proliferator-activated Receptor alpha (PPARa) (AID 2283001; active means hit-call score of the fitted dose curve at least 0.9, where 1 is the maximum;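 on AC50: potency for gain of reporter signal over DMSO so agonist or activator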). The method in brief:
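Cells (HepG2) are transfected with multiple reporter transcription units, exposed to chemical for 24 h, then total RNA is reverse-transcribed and amplified. Labelled products are quantified by capillary electrophoresis; induction is referenced to DMSO.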

Assay [8] has as its target human Peroxisome Proliferator-activated Receptor delta (PPARd), PPARD (gene 5467) (UniProt Q03181). Nature of the assay: ATG_PPARd_TRANS: Attagene TRANS-FACTORIAL HepG2 Assay for human Peroxisome Proliferator-activated Receptor delta (PPARd) (AID 2283002; active means hit-call score of the fitted dose curve at least 0.9, where 1 is the maximum). The essentials: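 HepG2 cells transiently transfected with multiplexed GAL4-UAS reporter units and exogenous chimeric NR-Gal4 proteins; 24 h compound exposure. Reporter mRNA measured by RT-PCR, 6-FAM labelling, HpaI digestion and capillary electrophoresis; gain of signal versus DMSO.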

The target in assay [9] is Peroxisome proliferator-activated receptor gamma (Homo sapiens) (UniProt P37231). Nature of the assay: ATG_PPARg_TRANS: Attagene TRANS-FACTORIAL HepG2 Assay for human Peroxisome Proliferator-activated Receptor-gamma (PPARg) (AID 2283007; active means hit-call score of the fitted dose curve at least 0.9, where 1 is the maximum). The method in brief:
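Read-out: reporter mRNA induction, detected by fluorescence after RT-PCR and capillary electrophoresis. Transiently transfected human HepG2 liver cells carrying a chimeric NR-Gal4 construct were dosed for 24 h; activity was fitted upward relative to DMSO.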

The target in assay [10] is Nuclear receptor subfamily 1 group I member 2 (Homo sapiens) (UniProt O75469). The assay can be described thus: ATG_PXR_TRANS: Attagene TRANS-FACTORIAL HepG2 Assay for human Pregnane X Receptor (PXR) (AID 2283008; active means hit-call score of the fitted dose curve at least 0.9, where 1 is the maximum). The essentials:
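Transient HepG2 transfectants carrying multiplexed reporter transcription units; PXR activity read through a Gal4 chimera. 24 h exposure. RT-PCR/CE fluorescence; upward curve fit referenced to DMSO.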

The target in assay [11] is Retinoic acid receptor alpha (Homo sapiens) (UniProt P10276). Nature of the assay: ATG_RARa_TRANS: Attagene TRANS-FACTORIAL HepG2 Assay for human Retinoic Acid Receptor alpha (RARa) (AID 2283005; active means hit-call score of the fitted dose curve at least 0.9, where 1 is the maximum). The method in brief:
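HepG2 cells transiently transfected with multiple reporter units expressing chimeric RARα-GAL4 fusion, with GAL4-UAS-driven reporters. After 24 h compound exposure, reporter mRNA induction quantified by RT-PCR and capillary electrophoresis with fluorescent labeling; gain-of-signal fitted relative to DMSO control.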

Assay [12] concerns the target human Retinoic Acid Receptor gamma (RARg), RARG (gene 5916) (UniProt P13631). The assay can be described thus: ATG_RARg_TRANS: Attagene TRANS-FACTORIAL HepG2 Assay for human Retinoic Acid Receptor gamma (RARg) (AID 2283009; active means hit-call score of the fitted dose curve at least 0.9, where 1 is the maximum). The method in brief: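 Transactivation of exogenous RARg-Gal4 fusion measured as reporter transcript induction after 24 h in transfected HepG2 cells. RNA reverse-transcribed, amplified, fluorescently labeled and resolved by capillary electrophoresis; increase relative to DMSO.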

The target in assay [13] is human RAR-related Orphan Receptor beta (RORb), RORB (gene 6096) (UniProt Q92753). The assay can be described thus: ATG_RORb_TRANS: Attagene TRANS-FACTORIAL HepG2 Assay for human RAR-related Orphan Receptor beta (RORb) (AID 2283010; active means hit-call score of the fitted dose curve at least 0.9, where 1 is the maximum). The method in brief:
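Read-out is reporter mRNA induction, quantified by RT-PCR with fluorescent capillary electrophoresis, 24 h post-dose in transiently transfected HepG2 expressing exogenous NR-Gal4 chimera. Activity fitted upward versus DMSO.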

Records with an inconclusive call do not appear. Activity calls are given as the source filed them. How the source made its calls, unless noted: active means hit-call score of the fitted dose curve at least 0.9, where 1 is the maximum; inactive means score below 0.9.

Chain of Peroxisome proliferator-activated receptor gamma (Homo sapiens) (P37231 whole entry, looked up, the tested form may be a part): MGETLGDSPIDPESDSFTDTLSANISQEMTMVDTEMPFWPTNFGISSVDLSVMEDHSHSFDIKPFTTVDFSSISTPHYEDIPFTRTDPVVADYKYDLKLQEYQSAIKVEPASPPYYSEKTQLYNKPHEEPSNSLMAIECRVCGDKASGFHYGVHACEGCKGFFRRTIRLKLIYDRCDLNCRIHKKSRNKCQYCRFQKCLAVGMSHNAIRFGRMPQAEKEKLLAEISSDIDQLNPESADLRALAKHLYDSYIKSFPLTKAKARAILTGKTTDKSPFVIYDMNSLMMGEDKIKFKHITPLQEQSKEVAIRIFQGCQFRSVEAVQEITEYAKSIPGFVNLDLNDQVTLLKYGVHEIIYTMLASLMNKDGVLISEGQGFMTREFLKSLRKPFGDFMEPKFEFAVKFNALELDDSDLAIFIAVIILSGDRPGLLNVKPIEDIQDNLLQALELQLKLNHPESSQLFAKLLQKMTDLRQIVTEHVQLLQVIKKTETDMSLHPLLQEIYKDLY
Chain of human Retinoic Acid Receptor gamma (RARg), RARG (gene 5916) (P13631 whole entry, looked up, the tested form may be a part): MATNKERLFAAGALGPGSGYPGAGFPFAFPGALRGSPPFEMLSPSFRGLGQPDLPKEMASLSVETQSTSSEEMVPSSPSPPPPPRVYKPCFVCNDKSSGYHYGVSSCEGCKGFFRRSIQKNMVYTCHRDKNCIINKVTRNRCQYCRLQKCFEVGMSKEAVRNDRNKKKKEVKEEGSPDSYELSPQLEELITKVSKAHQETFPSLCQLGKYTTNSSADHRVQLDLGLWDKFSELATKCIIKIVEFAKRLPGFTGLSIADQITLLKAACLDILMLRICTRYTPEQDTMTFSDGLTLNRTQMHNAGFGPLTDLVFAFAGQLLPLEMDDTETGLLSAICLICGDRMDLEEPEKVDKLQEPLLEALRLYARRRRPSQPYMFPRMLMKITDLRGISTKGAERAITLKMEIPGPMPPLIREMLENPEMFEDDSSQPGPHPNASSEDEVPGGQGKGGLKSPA
Chain of Myc proto-oncogene protein (Homo sapiens) (P01106 whole entry, looked up): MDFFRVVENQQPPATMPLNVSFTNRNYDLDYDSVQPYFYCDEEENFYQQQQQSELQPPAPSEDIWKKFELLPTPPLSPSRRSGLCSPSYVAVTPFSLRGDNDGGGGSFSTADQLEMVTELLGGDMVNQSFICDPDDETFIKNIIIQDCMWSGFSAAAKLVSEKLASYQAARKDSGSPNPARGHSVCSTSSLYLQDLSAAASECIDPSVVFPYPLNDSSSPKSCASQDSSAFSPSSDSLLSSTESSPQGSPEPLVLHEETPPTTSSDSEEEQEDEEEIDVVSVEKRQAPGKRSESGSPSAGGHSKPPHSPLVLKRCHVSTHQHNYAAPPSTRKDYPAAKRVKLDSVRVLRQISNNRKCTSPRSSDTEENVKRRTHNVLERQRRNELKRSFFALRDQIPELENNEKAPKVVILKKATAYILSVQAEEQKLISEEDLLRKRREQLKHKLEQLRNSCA
Chain of Cellular tumor antigen p53 (Homo sapiens) (P04637 whole entry, looked up): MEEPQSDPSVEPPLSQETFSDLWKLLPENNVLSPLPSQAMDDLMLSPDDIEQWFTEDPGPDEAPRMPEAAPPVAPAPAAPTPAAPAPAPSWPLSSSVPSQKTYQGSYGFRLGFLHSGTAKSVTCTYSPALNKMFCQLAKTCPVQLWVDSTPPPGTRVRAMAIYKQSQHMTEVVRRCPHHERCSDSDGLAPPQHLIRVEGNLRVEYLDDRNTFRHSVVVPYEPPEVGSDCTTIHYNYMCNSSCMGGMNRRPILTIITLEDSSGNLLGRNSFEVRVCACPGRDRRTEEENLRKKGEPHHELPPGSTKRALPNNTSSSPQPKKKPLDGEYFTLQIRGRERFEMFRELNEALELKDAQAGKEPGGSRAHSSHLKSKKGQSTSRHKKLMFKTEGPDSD
Chain of human Peroxisome Proliferator-activated Receptor delta (PPARd), PPARD (gene 5467) (Q03181 whole entry, looked up, the tested form may be a part): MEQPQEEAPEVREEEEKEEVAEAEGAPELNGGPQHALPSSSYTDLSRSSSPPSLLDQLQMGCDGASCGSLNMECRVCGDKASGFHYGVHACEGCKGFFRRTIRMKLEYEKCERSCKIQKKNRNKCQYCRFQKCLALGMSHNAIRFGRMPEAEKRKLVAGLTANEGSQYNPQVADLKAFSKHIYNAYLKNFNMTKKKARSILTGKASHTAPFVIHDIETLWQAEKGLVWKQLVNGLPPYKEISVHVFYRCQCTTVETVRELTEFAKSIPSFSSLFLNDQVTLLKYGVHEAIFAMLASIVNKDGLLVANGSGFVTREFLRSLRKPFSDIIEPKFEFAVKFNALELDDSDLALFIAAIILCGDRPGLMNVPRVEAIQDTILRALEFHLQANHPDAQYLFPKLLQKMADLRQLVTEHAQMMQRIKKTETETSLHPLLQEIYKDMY
Chain of human Peroxisome Proliferator-activated Receptor alpha (PPARa), PPARA (gene 5465) (Q07869 whole entry, looked up): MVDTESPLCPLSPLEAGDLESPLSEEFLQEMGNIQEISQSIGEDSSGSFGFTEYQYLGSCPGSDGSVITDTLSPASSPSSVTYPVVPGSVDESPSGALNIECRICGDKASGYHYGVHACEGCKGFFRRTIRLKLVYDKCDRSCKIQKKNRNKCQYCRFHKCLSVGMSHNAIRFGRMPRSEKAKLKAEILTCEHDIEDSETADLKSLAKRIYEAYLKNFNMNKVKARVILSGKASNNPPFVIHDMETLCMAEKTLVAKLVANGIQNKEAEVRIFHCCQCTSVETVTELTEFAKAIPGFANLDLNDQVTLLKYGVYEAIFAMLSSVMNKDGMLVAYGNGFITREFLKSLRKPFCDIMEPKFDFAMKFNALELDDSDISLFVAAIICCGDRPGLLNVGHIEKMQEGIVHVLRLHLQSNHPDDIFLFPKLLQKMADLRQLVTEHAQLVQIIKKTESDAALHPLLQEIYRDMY
Chain of human RAR-related Orphan Receptor beta (RORb), RORB (gene 6096) (Q92753 whole entry, looked up, the tested form may be a part): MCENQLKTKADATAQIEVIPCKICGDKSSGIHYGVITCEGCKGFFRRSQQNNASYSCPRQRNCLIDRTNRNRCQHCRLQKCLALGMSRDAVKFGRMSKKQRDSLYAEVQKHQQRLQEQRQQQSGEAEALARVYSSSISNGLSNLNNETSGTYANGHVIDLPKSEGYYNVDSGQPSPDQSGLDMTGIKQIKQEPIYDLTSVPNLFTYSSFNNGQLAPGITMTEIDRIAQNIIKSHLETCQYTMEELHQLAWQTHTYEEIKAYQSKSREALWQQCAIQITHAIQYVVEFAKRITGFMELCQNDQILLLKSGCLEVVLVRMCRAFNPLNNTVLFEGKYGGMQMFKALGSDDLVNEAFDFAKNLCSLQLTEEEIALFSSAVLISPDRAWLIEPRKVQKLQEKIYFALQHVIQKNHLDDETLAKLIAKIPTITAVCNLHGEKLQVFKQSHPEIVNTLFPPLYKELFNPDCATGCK
Chain of Nuclear receptor subfamily 1 group I member 2 (Homo sapiens) (O75469 whole entry, looked up, the tested form may be a part): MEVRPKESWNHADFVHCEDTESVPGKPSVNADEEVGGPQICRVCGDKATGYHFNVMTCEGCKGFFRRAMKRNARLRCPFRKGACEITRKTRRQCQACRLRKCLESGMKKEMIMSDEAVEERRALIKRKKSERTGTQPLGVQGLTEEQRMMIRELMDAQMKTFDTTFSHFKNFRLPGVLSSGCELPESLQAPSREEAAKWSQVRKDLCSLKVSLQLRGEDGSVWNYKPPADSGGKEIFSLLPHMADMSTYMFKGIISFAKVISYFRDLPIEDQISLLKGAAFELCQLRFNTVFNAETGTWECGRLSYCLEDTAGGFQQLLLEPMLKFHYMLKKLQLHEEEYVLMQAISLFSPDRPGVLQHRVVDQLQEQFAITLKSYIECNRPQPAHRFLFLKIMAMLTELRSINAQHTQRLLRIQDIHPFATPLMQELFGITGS
Chain of Retinoic acid receptor alpha (Homo sapiens) (P10276 whole entry, looked up, the tested form may be a part): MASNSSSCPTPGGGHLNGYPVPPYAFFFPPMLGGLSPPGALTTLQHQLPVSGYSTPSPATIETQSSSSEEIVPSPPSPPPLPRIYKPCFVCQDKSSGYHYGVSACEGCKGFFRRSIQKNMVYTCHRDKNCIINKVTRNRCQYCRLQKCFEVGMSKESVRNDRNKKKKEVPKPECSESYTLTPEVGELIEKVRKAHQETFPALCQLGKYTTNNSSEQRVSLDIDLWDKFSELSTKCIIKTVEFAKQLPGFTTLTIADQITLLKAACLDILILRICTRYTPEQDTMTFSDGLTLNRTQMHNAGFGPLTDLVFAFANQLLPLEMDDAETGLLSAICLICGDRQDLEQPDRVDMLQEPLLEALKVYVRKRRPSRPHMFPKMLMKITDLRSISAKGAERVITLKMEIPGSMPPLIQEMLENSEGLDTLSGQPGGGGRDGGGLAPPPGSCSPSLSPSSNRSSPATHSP

A word on the AC50: it is the midpoint of the concentration-response curve, whichever way the signal moves. Take `CCCCCCCCCCCCCCC(Br)C(=O)O` (stereo unspecified): the call in assay [1], in assay [2], in assay [6] and in assay [10] was inactive. Further, the AC50 in assay [3] was 50.4 µM (active); in assay [4], 30.1 µM (active); in [5], 161 µM (active); in [7], 1.44 µM (active); in assay [8] it was 7.74 µM (active); in assay [9] it was 11.4 µM (active).
Take `Brc1c(Br)c(Br)c(Oc2c(Br)c(Br)c(Br)c(Br)c2Br)c(Br)c1Br`: the result in [1], in assay [2], in assay [3], in [4], in [5] and in assay [6] was inactive. The outcome in assay [7], in assay [8], in assay [11], in assay [9], in [12] and in assay [13] was inactive.
As to `Clc1cnc(Oc2ccc(Oc3ncc(Cl)cc3Cl)cc2)c(Cl)c1`, the compound was classed as inactive in assay [1], in assay [2], in assay [3], in [4], in [5] and in [6]. In addition, the compound was classed as inactive in assay [7] and in [13]. Further, the concentration at half-maximal activity (AC50) is 16.7 µM (active) in [9] and 7.48 µM (active) in assay [10].
`CN(C)[C@@H]1C(=O)C(C(N)=O)=C(O)[C@@]2(O)C(=O)C3=C(O)c4c(O)ccc(Cl)c4[C@@](C)(O)[C@H]3C[C@@H]12`: the call in assay [1], in assay [2], in assay [3], in [5], in assay [6] and in [7] was inactive. Also, the outcome in [8] and in assay [12] was inactive. Further, the AC50 in [4] was 20.3 µM (active).
`C=CCOC(N)=O`: the call in assay [1], in assay [2], in assay [3], in assay [4], in assay [5] and in [6] was inactive. The call in [8], in [11], in assay [9] and in assay [12] was inactive.
